Test results published in the supplement of paper PMC6411743.
± gives the standard deviation of the averaged measurements. About 5,400 targets were measured; listed, in parts, are those with the largest changes and a random draw of the rest.

Compound: Nc1nc2c(ncn2[C@@H]2O[C@H](COP(=O)(O)OP(=O)(O)OP(=O)(O)O)[C@@H](O)[C@H]2O)c(=O)[nH]1 [guanosine triphosphate]
Experiment: NP40-soluble protein abundance relative to vehicle (solubility fold change) (ratio); higher = more soluble protein in presence of GTP
Procedure, shortened: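 Values are fold changes against the detergent-processed vehicle, based on vsn-normalised intensities. Jurkat crude lysate was treated at eight concentrations from 0.1 to 10 mM (10 min at room temperature, then 3 min at 37 °C), solubilised with 0.8% NP40 and benzonase, ultracentrifuged and analysed by TMT-labelled LC-MS/MS over three independent experiments.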

UniProt Q15424, sequence (Q15424 whole entry): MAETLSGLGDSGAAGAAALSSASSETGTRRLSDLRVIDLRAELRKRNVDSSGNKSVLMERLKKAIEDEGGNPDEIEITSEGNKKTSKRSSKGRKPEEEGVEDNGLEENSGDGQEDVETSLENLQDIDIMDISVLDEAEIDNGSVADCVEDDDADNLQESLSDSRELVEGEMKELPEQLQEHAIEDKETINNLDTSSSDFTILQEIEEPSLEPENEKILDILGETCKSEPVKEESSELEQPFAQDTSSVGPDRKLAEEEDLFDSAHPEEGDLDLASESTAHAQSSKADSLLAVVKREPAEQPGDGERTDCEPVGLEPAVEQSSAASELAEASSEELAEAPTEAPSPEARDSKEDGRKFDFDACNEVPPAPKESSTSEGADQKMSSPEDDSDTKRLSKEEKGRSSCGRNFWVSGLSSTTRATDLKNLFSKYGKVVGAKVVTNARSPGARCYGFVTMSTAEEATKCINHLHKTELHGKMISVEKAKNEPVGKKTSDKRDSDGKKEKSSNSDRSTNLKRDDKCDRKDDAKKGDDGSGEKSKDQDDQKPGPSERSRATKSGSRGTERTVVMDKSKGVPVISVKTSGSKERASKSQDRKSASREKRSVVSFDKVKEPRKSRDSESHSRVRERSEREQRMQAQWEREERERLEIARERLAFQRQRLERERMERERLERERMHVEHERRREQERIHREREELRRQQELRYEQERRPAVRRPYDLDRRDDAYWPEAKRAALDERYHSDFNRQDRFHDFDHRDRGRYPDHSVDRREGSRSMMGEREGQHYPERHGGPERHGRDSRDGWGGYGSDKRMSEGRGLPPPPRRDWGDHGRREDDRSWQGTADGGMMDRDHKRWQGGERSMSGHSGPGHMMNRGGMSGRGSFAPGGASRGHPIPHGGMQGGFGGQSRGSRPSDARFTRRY
UniProt P62136, sequence (P62136 whole entry): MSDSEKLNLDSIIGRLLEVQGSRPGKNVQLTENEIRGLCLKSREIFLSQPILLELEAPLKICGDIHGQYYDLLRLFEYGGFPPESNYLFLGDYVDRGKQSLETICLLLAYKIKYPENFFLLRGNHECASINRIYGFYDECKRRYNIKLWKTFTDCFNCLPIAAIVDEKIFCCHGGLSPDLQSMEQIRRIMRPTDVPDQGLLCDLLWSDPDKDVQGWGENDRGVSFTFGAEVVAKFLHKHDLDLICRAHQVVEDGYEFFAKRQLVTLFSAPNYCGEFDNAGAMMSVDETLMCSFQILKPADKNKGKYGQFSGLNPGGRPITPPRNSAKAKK
UniProt Q13496, sequence (Q13496 whole entry): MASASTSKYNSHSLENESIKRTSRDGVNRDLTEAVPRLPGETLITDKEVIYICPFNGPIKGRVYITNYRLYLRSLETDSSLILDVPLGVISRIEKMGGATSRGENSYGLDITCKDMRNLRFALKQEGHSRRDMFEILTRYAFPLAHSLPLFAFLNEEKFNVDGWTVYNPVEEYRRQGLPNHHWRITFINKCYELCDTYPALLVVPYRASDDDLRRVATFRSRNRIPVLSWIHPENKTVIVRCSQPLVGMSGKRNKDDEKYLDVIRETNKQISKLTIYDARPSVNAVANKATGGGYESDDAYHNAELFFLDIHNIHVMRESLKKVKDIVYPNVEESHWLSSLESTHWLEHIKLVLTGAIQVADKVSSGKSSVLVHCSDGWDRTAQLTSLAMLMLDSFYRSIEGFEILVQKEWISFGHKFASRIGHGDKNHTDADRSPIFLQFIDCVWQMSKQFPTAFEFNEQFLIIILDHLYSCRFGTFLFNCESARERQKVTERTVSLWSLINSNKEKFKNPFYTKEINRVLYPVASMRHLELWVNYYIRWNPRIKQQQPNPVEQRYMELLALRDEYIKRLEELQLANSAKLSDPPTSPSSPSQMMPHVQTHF
UniProt Q12872, sequence (Q12872 whole entry): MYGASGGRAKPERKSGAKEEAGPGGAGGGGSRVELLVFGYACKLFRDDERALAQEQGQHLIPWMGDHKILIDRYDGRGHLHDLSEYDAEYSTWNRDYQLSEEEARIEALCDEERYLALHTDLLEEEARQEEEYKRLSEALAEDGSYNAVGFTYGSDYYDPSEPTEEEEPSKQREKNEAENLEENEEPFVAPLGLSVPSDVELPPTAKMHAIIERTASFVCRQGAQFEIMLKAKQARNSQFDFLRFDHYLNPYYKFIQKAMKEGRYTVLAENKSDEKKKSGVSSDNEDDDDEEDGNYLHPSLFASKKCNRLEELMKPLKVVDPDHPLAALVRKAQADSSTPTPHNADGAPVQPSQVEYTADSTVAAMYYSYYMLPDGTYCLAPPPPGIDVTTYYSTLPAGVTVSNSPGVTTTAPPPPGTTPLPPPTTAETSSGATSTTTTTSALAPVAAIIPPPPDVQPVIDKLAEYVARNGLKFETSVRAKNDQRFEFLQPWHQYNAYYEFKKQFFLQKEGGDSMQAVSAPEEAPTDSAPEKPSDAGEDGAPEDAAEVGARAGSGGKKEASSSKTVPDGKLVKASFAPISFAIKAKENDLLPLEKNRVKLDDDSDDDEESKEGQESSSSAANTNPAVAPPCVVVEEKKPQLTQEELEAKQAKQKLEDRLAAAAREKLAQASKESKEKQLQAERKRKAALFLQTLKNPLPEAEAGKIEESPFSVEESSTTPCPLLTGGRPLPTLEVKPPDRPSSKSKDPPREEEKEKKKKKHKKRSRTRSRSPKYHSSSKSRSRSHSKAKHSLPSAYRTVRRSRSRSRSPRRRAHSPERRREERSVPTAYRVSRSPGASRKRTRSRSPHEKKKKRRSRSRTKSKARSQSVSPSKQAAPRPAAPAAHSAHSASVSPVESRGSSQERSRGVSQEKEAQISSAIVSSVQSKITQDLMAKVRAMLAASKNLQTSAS
UniProt Q8WUQ7, sequence (Q8WUQ7 whole entry): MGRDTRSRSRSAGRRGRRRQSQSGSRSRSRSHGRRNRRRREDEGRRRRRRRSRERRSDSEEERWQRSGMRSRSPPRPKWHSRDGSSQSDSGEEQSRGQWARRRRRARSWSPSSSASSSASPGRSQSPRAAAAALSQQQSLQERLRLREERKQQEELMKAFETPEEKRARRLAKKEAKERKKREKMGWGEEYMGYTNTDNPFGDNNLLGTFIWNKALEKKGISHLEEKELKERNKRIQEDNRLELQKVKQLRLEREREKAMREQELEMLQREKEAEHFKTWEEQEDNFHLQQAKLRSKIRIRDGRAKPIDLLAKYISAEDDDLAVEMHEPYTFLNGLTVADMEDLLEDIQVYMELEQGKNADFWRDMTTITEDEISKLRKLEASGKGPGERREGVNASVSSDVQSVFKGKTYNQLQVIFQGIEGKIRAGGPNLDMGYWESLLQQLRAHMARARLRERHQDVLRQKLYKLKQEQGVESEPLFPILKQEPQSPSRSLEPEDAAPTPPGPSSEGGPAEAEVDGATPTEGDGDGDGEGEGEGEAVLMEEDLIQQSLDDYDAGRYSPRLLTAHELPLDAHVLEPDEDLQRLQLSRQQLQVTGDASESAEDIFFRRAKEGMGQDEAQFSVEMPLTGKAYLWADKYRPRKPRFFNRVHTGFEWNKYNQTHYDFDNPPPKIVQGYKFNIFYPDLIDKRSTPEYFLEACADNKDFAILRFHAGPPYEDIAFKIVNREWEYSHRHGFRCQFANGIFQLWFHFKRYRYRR
UniProt Q86Y37, sequence (Q86Y37 whole entry): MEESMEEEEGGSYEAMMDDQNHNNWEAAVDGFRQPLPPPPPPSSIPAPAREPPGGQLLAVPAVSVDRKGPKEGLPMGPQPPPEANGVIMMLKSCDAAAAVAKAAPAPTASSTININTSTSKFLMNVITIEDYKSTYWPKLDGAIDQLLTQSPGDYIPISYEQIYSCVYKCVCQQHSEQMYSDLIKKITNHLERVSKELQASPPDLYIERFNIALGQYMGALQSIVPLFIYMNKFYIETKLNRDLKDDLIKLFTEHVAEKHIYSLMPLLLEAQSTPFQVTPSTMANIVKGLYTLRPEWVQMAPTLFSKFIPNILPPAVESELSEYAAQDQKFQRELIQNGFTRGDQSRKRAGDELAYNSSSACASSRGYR
UniProt Q8IX12, sequence (Q8IX12 whole entry): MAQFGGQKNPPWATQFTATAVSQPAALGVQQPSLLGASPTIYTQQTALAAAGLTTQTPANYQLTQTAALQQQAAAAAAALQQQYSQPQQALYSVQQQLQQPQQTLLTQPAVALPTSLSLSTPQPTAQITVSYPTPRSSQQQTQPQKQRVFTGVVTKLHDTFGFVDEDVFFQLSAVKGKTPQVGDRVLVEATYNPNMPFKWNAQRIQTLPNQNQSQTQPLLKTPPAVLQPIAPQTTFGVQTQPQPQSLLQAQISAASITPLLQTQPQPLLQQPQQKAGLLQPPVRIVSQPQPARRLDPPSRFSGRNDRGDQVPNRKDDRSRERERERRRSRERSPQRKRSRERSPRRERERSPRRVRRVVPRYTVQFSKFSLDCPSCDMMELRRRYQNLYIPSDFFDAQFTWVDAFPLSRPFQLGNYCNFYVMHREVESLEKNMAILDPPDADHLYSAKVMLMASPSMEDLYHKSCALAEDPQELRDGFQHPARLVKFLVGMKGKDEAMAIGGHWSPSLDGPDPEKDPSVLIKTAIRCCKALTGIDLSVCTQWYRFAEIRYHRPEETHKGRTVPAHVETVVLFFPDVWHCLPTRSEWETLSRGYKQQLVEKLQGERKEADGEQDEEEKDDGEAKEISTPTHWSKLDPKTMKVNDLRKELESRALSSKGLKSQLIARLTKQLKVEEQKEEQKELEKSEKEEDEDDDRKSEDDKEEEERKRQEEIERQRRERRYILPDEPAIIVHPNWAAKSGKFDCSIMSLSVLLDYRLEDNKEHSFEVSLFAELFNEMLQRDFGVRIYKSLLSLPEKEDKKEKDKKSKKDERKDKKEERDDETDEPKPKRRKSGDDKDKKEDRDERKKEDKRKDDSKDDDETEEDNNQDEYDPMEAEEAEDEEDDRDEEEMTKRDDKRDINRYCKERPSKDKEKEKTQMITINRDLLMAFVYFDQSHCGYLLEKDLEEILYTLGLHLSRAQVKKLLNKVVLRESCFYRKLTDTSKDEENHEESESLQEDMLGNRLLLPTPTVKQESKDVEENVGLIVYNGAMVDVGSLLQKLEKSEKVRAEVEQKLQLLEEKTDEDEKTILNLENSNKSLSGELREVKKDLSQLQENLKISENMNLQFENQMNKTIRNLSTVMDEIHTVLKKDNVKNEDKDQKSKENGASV

Target	NP40-soluble protein abundance (concentration: 0.1mM)	NP40-soluble protein abundance (concentration: 0.5mM)	NP40-soluble protein abundance (concentration: 1mM)	NP40-soluble protein abundance (concentration: 2mM)	NP40-soluble protein abundance (concentration: 4mM)	NP40-soluble protein abundance (concentration: 6mM)	NP40-soluble protein abundance (concentration: 8mM)	NP40-soluble protein abundance (concentration: 10mM)
THOC7 (UniProt Q6I9Y2)	0.999 ± 0.13	1.15 ± 0.095	1.6 ± 0.23	1.92 ± 0.32	2.31 ± 0.58	2.51 ± 0.63	2.43 ± 0.56	2.78 ± 0.98
UniProt Q02880|Q02880-2	1.08 ± 0.06	1.09 ± 0.065	1.21 ± 0.06	1.37 ± 0.11	1.68 ± 0.17	1.85 ± 0.27	1.99 ± 0.26	2.08 ± 0.34
UniProt P63151|E5RJV1	0.983 ± 0.037	1.02 ± 0.071	0.934 ± 0.068	0.931 ± 0.083	0.955 ± 0.079	0.887 ± 0.071	0.92 ± 0.016	0.8766 ± 0.0055
NANP (UniProt Q8TBE9)	1.07 ± 0.15	0.981 ± 0.11	0.954 ± 0.14	0.982 ± 0.16	0.904 ± 0.12	0.877 ± 0.14	0.891 ± 0.2	0.861 ± 0.15
UniProt Q8NCW5	0.907 ± 0.084	0.869 ± 0.041	0.991 ± 0.083	0.986 ± 0.055	0.967 ± 0.085	0.932 ± 0.08	0.895 ± 0.11	0.969 ± 0.1
UniProt P55884|P55884-2	1.02 ± 0.042	1.07 ± 0.056	1.03 ± 0.068	1.14 ± 0.18	1.29 ± 0.26	1.46 ± 0.33	1.55 ± 0.34	1.75 ± 0.36
UniProt Q16630|Q16630-2	1.16 ± 0.012	1.64 ± 0.098	1.95 ± 0.22	2.23 ± 0.3	2.49 ± 0.41	2.58 ± 0.45	2.71 ± 0.58	2.75 ± 0.56
UniProt Q15424|Q15424-3|Q15424-4	0.958 ± 0.048	0.938 ± 0.052	1.04 ± 0.039	1.09 ± 0.081	1.19 ± 0.066	1.25 ± 0.041	1.38 ± 0.083	1.44 ± 0.083
UniProt Q86V81	0.939 ± 0.019	0.943 ± 0.079	1.12 ± 0.036	1.25 ± 0.097	1.5 ± 0.047	1.73 ± 0.054	1.95 ± 0.1	2.52 ± 0.13
UniProt Q12872|Q12872-2	0.979 ± 0.031	1.04 ± 0.027	1.17 ± 0.014	1.24 ± 0.024	1.42 ± 0.016	1.52 ± 0.068	1.7 ± 0.13	1.78 ± 0.13
UniProt Q86V88|Q86V88-2	0.975 ± 0.052	0.901 ± 0.079	0.953 ± 0.11	0.872 ± 0.064	0.869 ± 0.048	0.839 ± 0.089	0.858 ± 0.058	0.88 ± 0.078
UniProt Q8TDZ2|Q8TDZ2-4	1.01 ± 0.056	0.965 ± 0.069	0.946 ± 0.021	0.9475 ± 0.0091	0.9237 ± 0.0088	0.899 ± 0.019	0.921 ± 0.016	0.879 ± 0.058
UniProt Q13085|A0A087X126	1.09 ± 0.08	1.09 ± 0.11	1.03 ± 0.088	1.07 ± 0.14	1.05 ± 0.11	1.04 ± 0.097	0.975 ± 0.072	0.956 ± 0.056
UniProt Q12802|Q12802-2|Q12802-4	0.99 ± 0.12	1.01 ± 0.092	1.01 ± 0.099	1 ± 0.12	0.977 ± 0.11	1.04 ± 0.11	1.02 ± 0.1	1.02 ± 0.084
UniProt Q8IX12|Q8IX12-2	0.993 ± 0.042	0.985 ± 0.027	1.004 ± 0.0041	0.996 ± 0.03	1.08 ± 0.056	1.12 ± 0.06	1.17 ± 0.077	1.14 ± 0.059
PPP1CA (UniProt P62136)	0.894 ± 0.12	0.92 ± 0.12	0.861 ± 0.081	0.834 ± 0.072	0.855 ± 0.083	0.853 ± 0.056	0.837 ± 0.098	0.828 ± 0.092
UniProt Q14444|Q14444-2	0.95 ± 0.057	0.994 ± 0.098	1.06 ± 0.07	1.01 ± 0.14	1.02 ± 0.088	1.11 ± 0.1	1.16 ± 0.057	1.13 ± 0.11
UniProt P60891	1.03 ± 0.072	1.15 ± 0.18	1.18 ± 0.22	1.26 ± 0.25	1.29 ± 0.23	1.3 ± 0.28	1.28 ± 0.27	1.26 ± 0.23
ASCC3 (UniProt Q8N3C0)	1 ± 0.066	1.09 ± 0.026	1.06 ± 0.032	1.16 ± 0.091	1.32 ± 0.17	1.38 ± 0.22	1.53 ± 0.26	1.73 ± 0.27
UniProt Q6NW34|Q6NW34-2	0.848 ± 0.051	0.888 ± 0.08	0.881 ± 0.074	0.85 ± 0.031	0.839 ± 0.071	0.929 ± 0.032	0.871 ± 0.059	0.93 ± 0.012
UniProt Q8WUQ7|Q8WUQ7-2	0.975 ± 0.11	1.02 ± 0.12	0.967 ± 0.13	1.02 ± 0.14	1.09 ± 0.13	1.12 ± 0.095	1.12 ± 0.03	1.19 ± 0.11
UniProt Q86Y37|Q86Y37-4	0.963 ± 0.063	0.923 ± 0.074	0.9527 ± 0.0029	0.9274 ± 0.0067	0.907 ± 0.091	0.905 ± 0.048	0.87 ± 0.057	0.889 ± 0.054
UniProt Q6KCM7|Q6KCM7-2|Q6KCM7-3|Q6KCM7-4|Q6KCM7-5|Q6KCM7-6	1.12 ± 0.041	1.08 ± 0.034	1.06 ± 0.058	1.04 ± 0.016	1.04 ± 0.066	1.019 ± 0.0034	0.982 ± 0.061	0.989 ± 0.098
UniProt P62195	1.03 ± 0.069	1.08 ± 0.12	1.04 ± 0.14	1.07 ± 0.17	1.06 ± 0.15	1.08 ± 0.19	1.06 ± 0.16	0.977 ± 0.15
UniProt Q7L5D6|Q7L5D6-2	1.03 ± 0.056	0.98 ± 0.091	0.94 ± 0.047	0.975 ± 0.11	0.963 ± 0.12	0.986 ± 0.1	0.868 ± 0.053	0.887 ± 0.12
UniProt Q8N2K0|Q8N2K0-2	1.09 ± 0.011	1.04 ± 0.051	1.01 ± 0.017	1.017 ± 0.0025	1.03 ± 0.015	1.01 ± 0.023	0.997 ± 0.031	0.976 ± 0.034
UniProt P61962	1.02 ± 0.081	1.08 ± 0.089	0.988 ± 0.07	1.04 ± 0.1	1.02 ± 0.057	1.01 ± 0.092	0.946 ± 0.021	0.964 ± 0.03
UniProt P63092-2|P63092-3|P63092|P63092-4	0.973 ± 0.013	0.9607 ± 0.0034	0.922 ± 0.025	0.91 ± 0.024	0.882 ± 0.043	0.882 ± 0.038	0.873 ± 0.026	0.847 ± 0.031
UniProt Q53EL6|Q53EL6-2	0.992 ± 0.14	1.08 ± 0.18	1.12 ± 0.24	1.23 ± 0.34	1.45 ± 0.45	1.66 ± 0.47	1.81 ± 0.48	2.16 ± 0.58
MTM1 (UniProt Q13496)	1.01 ± 0.078	1.08 ± 0.088	0.961 ± 0.043	0.99 ± 0.076	0.933 ± 0.093	0.962 ± 0.093	0.93 ± 0.057	0.891 ± 0.087
